High-throughput results: PubChem, several laboratories
CYP2C19 act = cytochrome P450 2C19 (human) activation; activation factor at 5 µM; recombinant CYP2C19, luciferin-H EGE luminescence; stronger effect = higher value; 0 = fully inhibited enzyme, 1 = untreated enzyme; P33261; AID 1025; 96,000 tested, under 10 active;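 active = activation factor of at least 2 at 5 µM in the primary screen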
Target sequence (P33261 whole entry, looked up): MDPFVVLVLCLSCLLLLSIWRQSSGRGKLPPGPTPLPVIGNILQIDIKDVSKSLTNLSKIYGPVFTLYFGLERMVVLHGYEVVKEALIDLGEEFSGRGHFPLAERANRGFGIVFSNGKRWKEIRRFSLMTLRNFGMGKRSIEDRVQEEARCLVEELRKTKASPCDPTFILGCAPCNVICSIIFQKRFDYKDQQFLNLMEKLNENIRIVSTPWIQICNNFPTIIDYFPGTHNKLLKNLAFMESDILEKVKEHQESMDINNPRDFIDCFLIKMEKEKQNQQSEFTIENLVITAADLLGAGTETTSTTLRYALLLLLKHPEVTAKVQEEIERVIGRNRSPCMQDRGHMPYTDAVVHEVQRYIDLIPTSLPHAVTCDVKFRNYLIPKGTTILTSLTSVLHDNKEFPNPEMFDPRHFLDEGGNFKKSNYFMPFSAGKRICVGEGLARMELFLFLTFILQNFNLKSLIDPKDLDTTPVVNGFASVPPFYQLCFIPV
Cav32 inh = human Cav3.2 channel inhibition, primary screen; B-score at 10 µM; hit rate 4% among 100,000; O95180; Cav3.2-expressing cells, Fluo-4 calcium fluorescence FDSS; stronger effect = lower value; AID 449739;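 active = single-dose well whose peak fluorescence ratio is a statistical outlier from its plate by either plate-standardised score or position-corrected B-score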
CYP2C19 inhib = human CYP2C19 inhibition. inhibition, % at 5 µM. P33261. hit rate 21% among 96,000. AID 778. CYP2C19 Supersomes, luciferin-H EGE luminescence, 30 min;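 active = CYP2C19 inhibition above a set limit at 5 µM in the primary screen, cut at about 50% in these data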
CYP2C9 act = activators of human CYP2C9. P11712. recombinant CYP2C9, luciferin-H conversion, luminescence; stronger effect = higher value; factor 1 = untreated enzyme, 0 = blocked. activation factor at 5 µM. hit rate 1.4% among 96,000;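 active = activation factor of 2 or more for CYP2C9 at a 5 µM dose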
CYP2C9 inhib = human CYP2C9 inhibition | CYP2C9 Supersomes, luciferin-H conversion, luminescence | inhibition, % at 5 µM | hit rate 20% among 96,000 | AID 777;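 active = blocking of liver enzyme CYP2C9 beyond about 50% at 5 µM, limit read from the data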
Numbers stand for hits; 0 = inactive; - = no result given. This is a sample that favours compounds with a hit; in the whole collection about 27% have one here.

SMILES | CYP2C19 act | Cav32 inh | CYP2C19 inhib | CYP2C9 act | CYP2C9 inhib
O=C(CSCc1ccccc1)N/N=C/c1ccccc1OCc1ccccc1 | 0 | 0 | 0 | 0 | 60
Cc1onc(-c2ccccc2Cl)c1C(=O)NCc1nc(-c2ccccc2)no1 | 0 | 0 | 67 | 0 | 0
CN(C)CCNC(=O)c1c(CSc2ccc(Cl)cc2)noc1C(=O)NCc1ccccc1 | - | 0 | - | - | -
c1ccc(CN(Cc2ccco2)C(c2ccncc2)c2nnnn2C2CCCC2)cc1 (stereo not drawn) | 0 | 0 | 98.0 | 0 | 97.7
COc1ccc(CCN2C(=O)CC(Sc3ncccc3C(=O)O)C2=O)cc1OC (stereo not drawn) | 0 | 0 | 0 | 0 | 0
CC(C)NS(=O)(=O)c1ccc(OCC(=O)NCC2CCCO2)c(Cl)c1 (stereo not drawn) | 0 | 0 | 67 | 0 | 66
CCc1nc(SCc2ccc(F)cc2)[nH]c(=O)c1C#N | - | -7.7 | - | - | -
Cc1ccc(CN2CCN(CC3CC4C=CC3C4)CC2)cc1 (stereo not drawn) | 0 | - | 0 | 0 | 0
NC(=O)C1=C[C@@H](c2ccccc2)C[C@@H](OCc2ccc(CO)cc2)O1 | - | 0 | - | - | -
O=S(=O)(Nc1ccc2c(c1)oc1ccccc12)N1CCCC1 | 0 | -5.9 | 0 | 0 | 89
CN(C)CC(=O)Nc1cc(C(F)(F)F)ccc1Cl | 0 | 0 | 0 | 2.2 | 0
CCN1CCN(c2cc(C(C)(C)C)nc3c(-c4ccccc4)c(C)nn23)CC1 | 0 | 0 | 0 | 0 | 0
CCOC(=O)c1c(NC(=O)CSc2nc3c(c(=O)n(C)c(=O)n3C)n2CC)sc(C)c1C | 0 | - | 52 | 0 | 90
COc1ccc2c(Cl)c(C(N)=O)sc2c1 | 0 | 0 | 0 | 0 | 0
CN(Cc1ccccc1)C(=O)CSc1nc2ccccc2c(=O)n1Cc1ccco1 | 0 | 0 | 97 | 0 | 100
c1ccc(Nc2cc(-c3ccccc3)nc3ncnn23)cc1 | 0 | 0 | 0 | 0 | 0
CCOC(=O)c1ccc(OCc2nc(-c3cccs3)no2)cc1 | 0 | 0 | 0 | 0 | 67
CCC/C=C(\CCC)C(NC(=O)CCc1ccccc1)c1ccc(C(F)(F)F)cc1 (stereo not drawn) | - | 0 | - | - | -
CCOc1ccc(CSC(=N)N)cc1[N+](=O)[O-] | 0 | - | 0 | 0 | 0
O=C(CN1CCN(c2ccccc2)CC1)Nc1ccc(OCc2ccccc2)cc1 | 0 | 0 | 0 | 0 | 0
CC(=O)c1cccc(NC(=O)N2CCc3ccccc3C2)c1 | 0 | 0 | 68 | 0 | 56
CCN(CC)c1ccc(C2C(C(=O)OCCOC)=C(C)NC3=C2C(=O)CCC3)cc1 (stereo not drawn) | 0 | 0 | 0 | 0 | 0
O=C(Cn1ncc2c(=O)oc3ccccc3c21)Nc1nc2ccccc2s1 | 0 | 0 | 0 | 0 | 50.9
COc1ccc(CCNC(=S)Nc2cccc(C)c2C)cc1 | 0 | 0 | 57.8 | 0 | 0
COc1ccc(C(=O)Nc2nncs2)cc1S(=O)(=O)N1CC(c2ccccc2)CC1=O (stereo not drawn) | 0 | 0 | 0 | 0 | 84
SMILES | CYP2C19 act | Cav32 inh | CYP2C19 inhib | CYP2C9 act | CYP2C9 inhib
O=C(/C=C/c1ccccc1)N1CCN(c2ccccn2)CC1 | 0 | 0 | 0 | 0 | 53
O=C(NCC1CCCCC1)C1CCCN(C(=O)NC2CCCCC2)C1 (stereo not drawn) | 0 | 0 | 0 | 0 | 0
CCOC(=O)c1c(NC(N)=O)sc(C)c1C | 0 | 0 | 0 | 0 | 52
O=[N+]([O-])c1cccc(-c2nc(-c3ccncc3)no2)c1 | 0 | - | 95 | 0 | 53
c1ccc(C(c2nnnn2Cc2cccs2)N2CCN(C3CCCC3)CC2)cc1 (stereo not drawn) | 0 | 0 | 0 | 0 | 0
ONC(=Nc1ccccc1)c1ccc(Cl)cc1 | 0 | 0 | 90 | 0 | 0
COc1ccc(C(=O)N2CCN=C2SCc2cccnc2)cc1OC | 0 | 0 | 83 | 0 | 0
CCOC(=O)C1=C(C)N(CCCC(=O)O)C(=O)NC1c1ccc2ccccc2c1 (stereo not drawn) | - | 0 | - | - | -
Cc1cccc(/C(N)=N/OC(=O)CCc2ccccc2)c1 | 0 | 0 | 0 | 0 | 53.9
CCOC(=O)N1CCN(C(=O)/C(=C/c2cccc3ccccc23)NC(=O)c2ccc(OC)cc2)CC1 | 0 | 0 | 0 | 0 | 0
O=C(c1ccccc1F)N1CCN=C1SCc1cccnc1 | 0 | 0 | 82 | 0 | 0
O=C(CSCc1cccc(Br)c1)N1CCOCC1 | 0 | 0 | 71 | 0 | 0
C=CCn1c(SCC(=O)Nc2nc(C)cs2)nnc1C(CO)NC(=O)c1ccccc1 (stereo not drawn) | 0 | 0 | 0 | 0 | 0
COc1ccc(/C(N)=N/OC(=O)Cc2ccc(OC)c(OC)c2)cc1 | 0 | 0 | 0 | 0 | 64.9
CCC(=O)N(Cc1cc2cc(C)c(C)cc2[nH]c1=O)C1CCCCC1 | 0 | 0 | 80.6 | 0 | 69.2
Cc1ccc(C)c(-n2c(Cc3cc(=O)[nH]c(=O)[nH]3)nnc2SCC(=O)NCC2CCCO2)c1 (stereo not drawn) | 0 | 0 | 0 | 0 | 0
CC1c2[nH]c3ccccc3c2CCN1S(C)(=O)=O (stereo not drawn) | 0 | 0 | 98 | 0 | 0
Cc1ccc(Sc2nc(C)cc(C)c2S(C)(=O)=O)cc1 | 0 | 0 | 0 | 0 | 64
O=C(NNC(=O)c1cccnc1)Nc1cccc2ccccc12 | 0 | 0 | 0 | 0 | 0
CC1CN(C(c2cccs2)c2sc3ncnn3c2O)CC(C)O1 (stereo not drawn) | - | 0 | - | - | -
Cc1nn(-c2ccccc2)c2nc(-c3ccncc3)cc(C(=O)NCc3ccco3)c12 | 0 | 0 | 91 | 0 | 94
O=C(Cn1cccc1)N1CCc2ccccc21 | 0 | 0 | 0 | 0 | 0
Cc1nc2ncnn2c(C)c1CCC(=O)N1CCOCC1 | 0 | 0 | 0 | 0 | 0
COC(=O)c1c(NC(=O)CN2CCCC(C)C2)c2c(C)cccc2n1C (stereo not drawn) | 0 | 0 | 0 | 0 | 0
Cc1c(C(=O)N2CCc3ccccc32)oc2c1C(=O)CC(C)(C)C2 | 0 | 0 | 0 | 0 | 0
SMILES | CYP2C19 act | Cav32 inh | CYP2C19 inhib | CYP2C9 act | CYP2C9 inhib
CC1CCN(C(=S)c2cn(Cc3ccccc3F)c3ccccc23)CC1 | 0 | -6.55 | 0 | 0 | 0
CCOC(=O)c1cnc(SCC(=O)Nc2cc(OC)ccc2OC)nc1N | 0 | 0 | 0 | 0 | 0
COc1ccccc1C(=O)NC(=Nc1nc2ccccc2o1)NC(=O)c1ccccc1OC | 0 | 0 | 65.4 | 0 | 73.2
COc1cccc(NC(=O)C2CC(=O)N(C)C(=Nc3cccc(F)c3)S2)c1 (stereo not drawn) | 0 | 0 | 0 | 0 | 0
Cc1nnc(SCC(=O)Nc2cc(C(F)(F)F)ccc2N2CCOCC2)o1 | 0 | 0 | 0 | 0 | 0
Cc1nc(-c2ccccc2)sc1C(=O)CSc1ccc(Br)cc1 | 0 | - | 0 | 0 | 85.1
CCc1cc2cc3c(cc2nc1SCC(=O)Nc1cc(C)on1)OCO3 | 0 | 0 | 0 | 0 | 0
CCn1cc(C(=O)N2CCN(c3ccccn3)CC2)c2cc(OC)c(OC)cc2c1=O | 0 | - | 0 | 0 | 60
C#CCNC(=O)C1=C[C@H](C(C)(C)C)C[C@H](OCCCCO)O1 | - | 0 | - | - | -
N#CCSc1nc(-c2ccccc2)cs1 | 0 | 0 | 56 | 0 | 0
CC1=C(CC(=O)O)c2cc(F)ccc2/C1=C\c1ccc(S(C)=O)cc1 (stereo not drawn) | - | 0 | - | - | -
O=c1oc2ccccc2c2c1C(c1ccc(Cl)cc1)Nc1ccc3ccccc3c1-2 (stereo not drawn) | 0 | 0 | 0 | 0 | 0
c1ccc(CSc2nnnn2-c2cccc3ccccc23)nc1 | 0 | 0 | 0 | 2.3 | 0
CCOC(=O)C(C)Sc1snnc1C (stereo not drawn) | - | 0 | - | - | -
Cc1ccc(CNC(=O)c2oc3ccc(S(=O)(=O)N4CCC5(CC4)OCCO5)cc3c2C)cc1 | 0 | 0 | 0 | 0 | 65
O=C(NCC1(c2ccccc2)CCCC1)c1cccc(Br)c1 | 0 | -7.5 | 0 | 0 | 0
